# Bioassay records as filed in PubChem.
# Shown are actives, neighbours in structure and some others; about 4.8% of the full set was active somewhere.
# DAX1 inh-1: DAX1 (NR0B1) inhibitors on StAR promoter, primary screen, cell-based, luminescence, SF-1 (NR5A1), full-length DAX-1; HEK293T StAR-luciferase reporter, SF-1/DAX-1 repression relief; inhibition, % at 6.8 µM; 370,000 tested, 1.1% active; AID 652010, 2013;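 active = inhibition above the mean over all tested compounds plus 3 SD, cut at about 3.6% in these data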;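 also: 0% = DAX-1 cells with DMSO and 100% = cells lacking DAX-1 with DMSO; higher inhibition means more luminescence from relief of DAX-1 repression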
# DAX1 inh-2: DAX1 (NR0B1) inhibitors, primary screen, cell-based, HEK293, Gal4-DAX1, luciferase luminescence; Nuclear receptor subfamily 0 group B member 1 (Homo sapiens), P51843; HEK293 Gal4-DAX1 luciferase reporter; inhibition, % at 6.75 µM; 340,000 tested, 0.99% active;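 active = inhibition above the mean over all tested compounds plus 3 SD, cut at about 4.2% in these data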;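 also: 0% = DAX1-transfected cells with DMSO and 100% = empty-vector control cells with DMSO; inhibition shows as a rise in luminescence from relieved DAX1 repression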
# Target sequence (P51843 207-470 limits assumed): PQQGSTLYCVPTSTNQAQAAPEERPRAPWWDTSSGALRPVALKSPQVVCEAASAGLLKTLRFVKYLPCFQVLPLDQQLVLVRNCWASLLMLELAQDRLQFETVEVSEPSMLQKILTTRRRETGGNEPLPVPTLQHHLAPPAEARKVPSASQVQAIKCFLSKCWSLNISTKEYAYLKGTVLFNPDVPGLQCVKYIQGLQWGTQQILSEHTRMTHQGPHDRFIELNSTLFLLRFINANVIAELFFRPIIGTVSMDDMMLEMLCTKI
# ssDAF-12 act: S. stercoralis DAF-12 nuclear receptor activators, primary screen, cell-based, luminescence, HEK293, GRIP1 co-expression, lit1-tk-luc. HEK293 ssDAF-12/GRIP1 lit1-tk-luc reporter; % of 3 µM dafachronic acid response. Nuclear hormone receptor DAF-12 (Strongyloides stercoralis). 370,000 tested, 1% active. activation, % at 6.8 µM;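 active = activation above the mean over all tested compounds plus 3 SD, cut at about 0.9% in these data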;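 also: 0% = DMSO-only wells and 100% = 3 µM delta7-dafachronic acid wells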
# hgDAF-12 ag: H. glycines DAF-12 receptor agonists, primary screen, cell-based, luminescence, HEK293, GAL4 fusion, UAS-luciferase; Nuclear hormone receptor DAF-12 (Heterodera glycines), GAL4 fusion; HEK293 GAL4-hgDAF12 UAS-luciferase reporter, agonist luminescence; normalized to butyrate control; activation, % at 6.8 µM; 370,000 tested, 1.8% active; AID 687014, 2013;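 active = activation above a cutoff set at the mean of all screened compounds plus 3 SD, cut at about 10% in these data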;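 also: 0% = DMSO wells and 100% = sodium butyrate wells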
# hcDAF12 agonist: H. contortus DAF-12 nuclear receptor activators, primary screen, cell-based, luminescence, HEK293, lit1-tk-luc reporter. HEK293 hcDAF-12 lit1-tk-luc reporter; 0% DMSO, 100% Δ7-dafachronic acid. activation, % at 6.8 µM. 370,000 tested, 1.4% active;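 active = activation above the mean of all tested compounds plus 3 SD, cut at about 5.5% in these data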;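 also: 100% = response to 3 µM Δ7-dafachronic acid high control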
# SMARCA2 act: SMARCA2 (BRM) function activators, primary screen, cell-based, luminescence, high throughput. activation, % at 9.1 µM. 370,000 tested, 1% active. MG213 cells, MMTV-luciferase reporter, dexamethasone, overnight; in the data active = activation above about 7.8%;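 also: 0% = vehicle wells and 100% = reference activator wells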
# SMARCA2 act conf: SMARCA2 (BRM) function activators, confirmation, cell-based, luminescence, triplicate; 3,500 tested, 30% active; AID 652260, 2013; MG213 cells, MMTV-luciferase with dexamethasone, overnight; MG213 cells expressing E1A, Rb sequestered; DMSO wells 0%, reference activator 100%; shares compounds with SMARCA2 act; activation, % at 9.1 µM;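 active = activation above its plate's cutoff, the mean activation of tested wells plus 3 SD, cut at about 7.9% in these data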
# GAL4-VP16 Luc: GAL4-VP16 luciferase reporter activation, counter-screen for SMARCA2 (BRM) activator project, cell-based, pG5luc, luminescence, high throughput | shares compounds with SMARCA2 act | HEK293 GAL4-VP16 pG5luc reporter; scaled: DMSO wells 0%, SAHA wells 100% | activation, % at 9.1 µM | 3,500 tested, 41% active;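 active = activation above the solvent-only control well mean plus 3 SD, averaged across control plates, cut at about 5.2% in these data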
# An asterisk follows results filed as active; nt = not tested or not shown.
SMILES,DAX1 inh-1,DAX1 inh-2,ssDAF-12 act,hgDAF-12 ag,hcDAF12 agonist,SMARCA2 act,SMARCA2 act conf,GAL4-VP16 Luc
O=C(COc1ncnc2cc(Cl)ccc12)c1ccccc1,0.7,0.7,-1.2,0.9,-0.2,-1.0,nt,nt
Cc1ccc(C=Nc2ccccc2C(N)=O)o1,0.6,0.0,-1.1,-0.1,2.5,-2.5,nt,nt
CCCCCN1CCCCC(NC(=O)Cc2ccccc2)C1=O (configuration not stated),0.1,nt,-1.0,-4.3,-2.0,-0.7,nt,nt
Cc1cc(C)n(C(=O)c2ccc(C)o2)n1,0.6,-1.1,-0.9,0.3,-0.9,8.7*,-0.1,0.5
COC(=O)C1=C(C)OC(N)=C(C#N)C1c1c(C)nn(-c2ccccc2)c1Cl (configuration not stated),-0.5,-0.4,-0.7,0.3,-0.8,11.3*,-0.6,1.1
CC(C)Oc1ccc(C(=O)OCC(=O)c2ccc[nH]2)cc1,1.3,0.7,-0.8,10.0,3.2,11.6*,9.4*,7.3*
Cc1[nH]c(=S)[nH]c(=O)c1Cc1ccccc1,0.6,1.4,-1.4,2.5,0.1,16.0*,-0.3,0.7
CCCC[C@H]1C2CC(OC(=O)NCCCc3ccccc3)C(C2)[C@H]2CCCCN21 (some centres not stated),-0.2,nt,-0.9,3.5,-0.5,11.0*,-0.5,1.1
C=CCn1c(O)c(N=NC(=S)Nc2cccc(OC)c2)c2ccccc21,-2.2,-2.6,-2.2,-7.3,-4.1,10.4*,-1.2,3.4
O=C(c1ccc(Cl)c([N+](=O)[O-])c1)N(Cc1cccc(Cl)c1)C1CCS(=O)(=O)C1 (configuration not stated),-0.8,0.8,-1.1,-2.8,3.7,10.1*,-4.2,0.9
C[C@@H]1CN([C@@H](C)CO)C(=O)c2cc(Br)cnc2O[C@H]1CN(C)C(=O)c1cccc(F)c1,0.3,0.9,-1.3,-0.3,-1.2,-3.3,nt,nt
Cc1nnc(N/N=C\c2ccc(-c3cccc(C(=O)O)c3)o2)n1N,-1.9,-2.7,-1.3,-5.2,-1.2,9.1*,2.9,0.5
CS(=O)(=O)N1N=C(c2ccc(Br)cc2)CC1c1ccc2c(c1)OCO2 (configuration not stated),nt,2.3,nt,nt,nt,nt,nt,nt
COc1ccc(C(=O)CSc2nnc(-c3cccc(Cl)c3)n2Cc2ccco2)cc1,-0.9,nt,-2.0,-1.6,1.2,-5.2,nt,nt
Nc1nc(Nc2ccccc2F)nc(NCc2ccco2)c1[N+](=O)[O-],0.5,-0.3,0.2,2.8,0.8,12.8*,7.4,2.3
COc1ccc(NC(=O)c2ccc(-c3ccc(C(C)=O)cc3)o2)cn1,0.2,1.2,-0.7,2.4,0.0,12.2*,0.2,3.5
C[C@H]1O[C@@H](n2c3ccc(Cl)cc3c3ccc4c5cc(Cl)ccc5[nH]c4c32)[C@H](O)[C@H](O)[C@H]1O,1.4,nt,-1.6,1.2,-1.1,-3.5,nt,nt
CCOP(=O)(OCC)c1ccc2c(c1)C(=O)c1ccccc1-2,nt,nt,-0.8,3.6,-1.6,nt,nt,nt
COC[C@H]1CCCN1c1cccc2c1S(=O)(=O)N1CC[C@@H](C1)O2,-0.8,nt,-0.8,0.4,-0.2,1.9,nt,nt
COc1ccc(-c2cc(C(=O)NC(Cc3cc4ccccc4[nH]3)C(=O)O)c(C)o2)cc1OC (configuration not stated),1.5,-0.5,0.8,10.4,3.8,10.7*,9.9*,3.7
O=C(C[n+]1cc(Br)cc2ccccc21)c1ccc(Br)cc1,0.2,-0.9,-0.9,0.7,4.6,-2.3,nt,nt
Cc1cccc(-c2cccc3c4c([nH]c23)[C@@H]2C[C@H](N(C)C(=O)Nc3ccccc3C)[C@H]([C@H](C)O)CN2CC4)c1,-0.4,nt,-0.3,3.2,-2.6,-6.7,nt,nt
CCCOc1ccc(N2C(=O)CC(SCCN)C2=O)cc1 (configuration not stated),2.6,2.2,-0.2,9.7,4.0,10.1*,7.9*,6.6*
COc1ccc(S[C@]2(C(=O)N3CCOCC3)CC(=O)N(C(=O)c3ccccc3)[C@@H]2c2ccc(OC)cc2)cc1,-1.8,nt,-1.4,6.8,1.7,-3.5,nt,nt
Cc1nc2c(ccc3nc(NC(=O)Cc4ccccc4)sc32)s1,1.3,-0.8,-1.9,7.1,-0.5,10.5*,6.9,4.0
SMILES,DAX1 inh-1,DAX1 inh-2,ssDAF-12 act,hgDAF-12 ag,hcDAF12 agonist,SMARCA2 act,SMARCA2 act conf,GAL4-VP16 Luc
CCCCn1nnnc1C1c2ccccc2OCC(=O)N1Cc1ccc2c(c1)OCO2 (configuration not stated),0.5,nt,-0.8,0.7,0.6,-2.9,nt,nt
CN(C)c1ccc(C(=O)/C=C/c2ccccc2)cc1,1.6,1.5,-0.9,10.2,0.9,10.1*,8.6*,13.9*
Cn1c(=NC(=O)c2cccc([N+](=O)[O-])c2)sc2ccccc21,3.4,1.4,0.5,6.9,5.5,8.7*,6.3,13.6*
COc1ccccc1/C=C\C=N\NC(=O)c1ccco1,-0.2,0.1,-0.7,2.5,2.1,3.8,nt,nt
Cc1ccc(OCc2cc(C(=O)NCCc3cccnc3)no2)cc1C,-0.9,0.4,-0.8,1.2,0.2,0.3,nt,nt
CCOC(=O)c1sc(N)c(C(=O)OCC)c1C,1.1,nt,-0.8,6.0,-0.7,22.5*,6.8,7.5*
c1ccc2c(c1)N=C(N1CCN(Cc3ccc4c(c3)OCO4)CC1)c1ccccc1S2,-1.5,nt,-1.1,1.1,-0.9,-4.2,nt,nt
CCOc1cc(CCNC(=O)c2cc3sccc3n2CC)ccc1OC,-1.8,nt,-2.1,-1.3,-2.5,-1.1,nt,nt
CC[C@@H](C)[C@@H]1CN([C@@H](C)CN2CCC[C@H]2CN2C(N)=NC[C@@H]2Cc2ccccc2)C(=N)N1CCCC1CCCC1,-0.1,0.3,-1.5,0.5,-0.3,0.8,nt,nt
COCCCNC(=O)C[C@H]1C[C@@]2(C(=O)OC)C(=C[C@H](COCc3ccccc3)O[C@@H]2C)N(Cc2ccccc2)C1=O,0.7,nt,-1.5,1.7,-0.4,3.7,nt,nt
CCOC(=O)[C@]12CCCCC/C=C\1N(CCc1ccc(Cl)cc1)C(=O)[C@H]2CC(=O)NCc1cccc(C(F)(F)F)c1,-1.1,nt,-0.9,-0.8,-3.1,-2.0,nt,nt
O=C(Oc1ccc2ccccc2c1Cl)N1CCCCCC1,4.1*,0.6,-0.4,5.7,0.8,9.3*,5.4,23.6*
CC(C)[C@H](CO)Nc1nc(NCc2ccc(S(N)(=O)=O)cc2)c2ncn(C(C)C)c2n1,-0.7,-1.4,-2.0,8.3,-2.5,10.2*,7.9*,0.2
